Screens deposited in PubChem by National Center for Advancing Translational Sciences (NCATS).
Pf growth 96h – Primary qHTS for delayed death inhibitors of the malarial parasite plastid, 96 hour incubation. P. falciparum luciferase reporter growth, 96 h. Potency, µM (titrated, usually from 28.7 µM), usual class: inhibitors. 320,000 tested, 6.9% active. AID 504834, 2011; active = well fitted inhibition curve with a large enough effect; inconclusive = small, poorly fitted or top-dose-only effect, or another doubt; inactive = no such curve, though single readings can be large or run the other way
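Parasite growth measured via integrated firefly luciferase reporter in P. falciparum. Infected erythrocytes at 2% hematocrit, 0.05% parasitemia final were treated 96 hours at 37 C under 5% CO2, and luminescence was read.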
SARS PLP yeast – qHTS of Yeast-based Assay for SARS-CoV PLP; S. cerevisiae expressing SARS-CoV PLpro, growth rescue; 330,000 tested, 0.19% active; AID 485353, 2010; Potency, µM (top dose mostly 32.9 µM), most hits filed as activators; also: nearly all actives have a fitted effect of over 55% in size
Pf growth 48h – Primary qHTS for delayed death inhibitors of the malarial parasite plastid, 48 hour incubation; P. falciparum luciferase growth in erythrocytes, 48 h; Potency, µM (top dose mostly 28.7 µM), usual class: inhibitors; 310,000 tested, 5.9% active; active = well fitted inhibition curve with a large enough effect; inconclusive = small, poorly fitted or top-dose-only effect, or another doubt; inactive = no such curve, though single readings can be large or run the other way
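Luminescence readout; reporter = integrated firefly luciferase in P. falciparum. RBC culture at 2% hematocrit, 0.1% parasitemia final, 37 C/5% CO2; decreased signal taken as growth inhibition.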
NS1 function inh – qHTS Assay for Inhibitors of Influenza NS1 Protein Function. Potency, µM (series often up to 46.1 µM). AID 2326, 2010. 270,000 tested, 0.4% active; also: actives are rising curves; nearly all actives have a fitted effect of over 50% in size
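Recovery from NS1-induced slow growth read by OD600 in budding yeast switched to galactose assay medium (pH 6.0, -URA) at 1:100 dilution. Compound 23 nl per well; the matching strain lacking NS1 serves as control.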
Numbers stand for hits; . = inactive; ? = inconclusive; / = not tested or not shown; [ ] = dose if it differs, or a comment. This is a sample that favours compounds with a hit; in the whole collection about 10% have one here. Unless noted, calls follow the shape of the full dose curve.

SMILES	Pf growth 96h	SARS PLP yeast	Pf growth 48h	NS1 function inh
CCc1noc(C)c1C(=O)N(CC)CC(=O)NCc1ccc(Cl)cc1	.	.	.	/
CC(CC(=O)NCc1ccco1)S(=O)(=O)c1ccc2c(c1)CCN2C(=O)C1CC1 (configuration not stated)	8.3µM	.	.	.
COc1ccc(OC)c2c1cc(C(=O)N[C@@H](Cc1ccccc1)C(=O)O)n2C	.	.	.	.
O=C(NC(=S)NC1CCSC1=O)c1ccc([N+](=O)[O-])cc1 (configuration not stated)	10.4µM	.	.	.
COc1ccc(C(=O)NCc2ccco2)cc1S(=O)(=O)NC1CC1	.	.	.	/
C/C=C(\C)C(=O)OC1C(C)=C2C(C1OC(=O)CCCCC)C(C)(OC(C)=O)CC(OC(=O)CCC)C1(O)C2OC(=O)C1(C)O (configuration not stated)	2.9µM	.	4.1µM	.
CN(C)S(=O)(=O)c1ccc(C(=O)NCc2nnc(SCC(=O)c3ccccc3)o2)cc1	.	.	?	.
CC[C@@]12CCCN3CCc4c(n(c5ccccc45)C(=O)C1)[C@H]32	6.42µM	/	?	.
O=C(N1CCOCC1)C(F)(F)C(F)(F)C(F)(F)C(F)(F)C(=O)N1CCOCC1	11.7µM	.	.	.
Cc1cc(C)nc(/N=C(\N)Nc2ccc(OCCC(C)C)cc2)n1	?	.	10.4µM	.
O=[N+]([O-])c1cc(C(F)(F)F)ccc1NC1CCN(Cc2ccccc2)CC1	.	.	7.4µM	.
Cc1ccc(S(=O)(=O)N(CC(=O)N2CCCC2)C2CCCCC2)cc1	11.7µM	.	?	.
Nc1ccccc1SCC(=O)Nc1ccc2c(c1)OCCO2	.	.	.	.
CCOC(=O)C1=C(c2ccccc2)OC(N)=C(C#N)C1c1cccs1 (configuration not stated)	.	.	.	.
O=C(O)c1ccc2c(c1)C(=O)N([C@H](Cc1cccc3ccccc13)C(=O)O)C2=O	.	.	.	/
CSc1ccc(/C=C(\C#N)C(=O)NC2CCCCC2C)cc1 (configuration not stated)	?	.	?	.
Cc1ccccc1NS(=O)(=O)c1ccc2[nH]cc(C(=O)NCCc3ccccc3)c(=O)c2c1	?	.	15µM	/
O=C(NCc1ccc(F)cc1)C(c1cccnc1)N(C(=O)c1csnn1)c1ccccc1 (configuration not stated)	10µM	.	.	.
Oc1ccc(C[C@@H]2CNCCN2CCCCC2CCCCC2)cc1	?	.	?	/
COc1ccc(-c2cc3cc(OC)c(OC)cc3c(C)n2)cc1C	10.4µM	.	?	.
Cc1onc(-c2ccccc2)c1CNS(=O)(=O)c1cccc(Br)c1	.	.	.	.
COc1ccccc1NC(=O)C(=O)Nc1ccc2c(c1)N(C(=O)C1CC1)CCC2	.	.	.	/
O=C(c1cc(C2CC2)on1)N1CCN(C(c2ccccc2)c2ccccc2)CC1	.	.	.	.
Cc1ccc2c(=O)[nH]c(Cc3ccccc3C(=O)O)nc2c1	.	.	.	.
Cc1cc2[nH]c(=O)c(=O)[nH]c2cc1S(=O)(=O)N1CCN(c2ccccc2F)CC1	?	.	?	.
SMILES	Pf growth 96h	SARS PLP yeast	Pf growth 48h	NS1 function inh
COc1ccc(S(=O)(=O)N2CCCCCC2)cc1C(=O)NCc1cccs1	?	.	15µM	/
O=C(O)c1ccc(OCCCCCCOC2CCCCO2)cc1 (configuration not stated)	.	.	.	.
Cc1ccc(-c2cc(C(F)F)n3ncc(C(=O)N4CCCCC4c4cccnc4)c3n2)cc1 (configuration not stated)	4.15µM	.	1.65µM	.
CC(Oc1ccc(NC(=O)c2ccco2)cc1)C(=O)N1c2ccccc2CC1C (configuration not stated)	5.2µM	.	?	.
CCN1CCN(c2ccc(NC(=O)c3cc(OC)c(OC)c(OC)c3)cc2)CC1	.	.	.	.
COc1cc(C(=O)NC(=S)Nc2ccc(Cl)cn2)cc(OC)c1OC	.	.	.	.
Cc1cccc(NC(=O)c2cn(-c3ccccc3)nc2-c2ccccc2)c1	13.1µM	.	.	.
CCN1CCN(S(=O)(=O)c2ccc(Cl)c(C(=O)N(CC)CC(=O)Nc3ccc(OC)cc3)c2)CC1	13µM	.	.	.
COc1cc(OC)cc(C(=O)NNC(=O)c2ccc(S(=O)(=O)N(C)c3ccccc3OC)cc2)c1	0.083µM	.	.	.
CCOC(=O)C1(CCc2ccccc2)CCN(Cc2ccc(C(=O)OC)cc2)CC1	.	.	?	.
C[C@@]12CC[C@H]3[C@H](CCC4=CC(=O)CC[C@H]43)[C@H]1CC[C@H]2OC1(O)C(=O)c2ccccc2C1=O	/	/	/	.
CN(c1ccc(Cl)cc1)c1cc(=O)n(C)c2ccccc12	.	.	5.9µM	.
CCN(CC)c1ccc(N=Cc2ccc(N(CC)CC)cc2O)cc1	/	.	1.17µM	.
COc1ccc(OC)c(S(=O)(=O)NCCS(=O)(=O)N2CCN(c3ccccc3)CC2)c1	.	.	?	.
Cc1ccc(C)c(S(=O)(=O)NCC(=O)Nc2ccc3c(c2)OCO3)c1	.	.	.	.
Cc1nonc1CN(C)C(=O)CC1C(=O)NCCN1Cc1cccc(C(F)(F)F)c1 (configuration not stated)	10.4µM	.	.	.
CCCN1CCC(=O)N([C@H](CSc2ccc(C)cc2)Cc2ccccc2)CC1	5.9µM	.	9.3µM	.
N#C/C(=C\c1ccc(F)cc1F)S(=O)(=O)c1ccccn1	.	.	.	.
CCc1ccccc1NS(=O)(=O)c1ccc2[nH]cc(C(=O)NC3CCCC3)c(=O)c2c1	.	.	13µM	.
COC(=O)CSc1nc(N)c2c3c(sc2n1)CCCC3	.	.	.	.
CSc1nc(Sc2ccc(Cl)cc2)c2ccccc2n1	4.65µM	.	2.62µM	.
C=C(C)COc1ccc(-c2n[nH]c(C)c2-c2ccc(OC)cc2)c(O)c1	3.7µM	.	?	.
CC1CCC(N2CCNCC2)CC1 (configuration not stated)	14.7µM	.	.	.
COc1ccc(C(=O)Cn2cc[n+](C)c2)cc1	.	.	12µM	.
COc1cc(Cl)ccc1OCc1cc(C(=O)N2C[C@]3(C)C[C@H]2CC(C)(C)C3)no1	.	.	?	.
CC(=O)Oc1ccccc1C(=O)Oc1ccc(/C=N/n2cnnc2)cc1	8.28µM	.	.	.
Cc1cc(O)c2ccccc2c1O	8.49µM	/	.	/
O=C(CSCc1ccc(Cl)cc1)Nc1ccc(O)cc1C(=O)O	.	.	.	.
c1ccc2sc(C3CCN(Cc4nnnn4Cc4ccc5c(c4)OCO5)CC3)nc2c1	.	.	?	.
COc1ccc(-c2n[nH]c(C)c2-c2cscn2)c(O)c1	.	.	.	.
